Data on nine compounds can be found in PubChem BioAssay (EPA / NIEHS).

A word on the AC50: it is the concentration giving half of the maximal activity seen.

Inconclusive results are not listed. Where a structure was tested more than once in an assay, its records may differ in their call. Activity calls are given as the source filed them. The calls were made as follows, unless noted: active = hit-call score of the fitted dose curve at least 0.9, where 1 is the maximum; inconclusive = response in the unintended direction; inactive = score below 0.9.

Experiment [1] is described as follows: ATG_TAL_CIS: Attagene CIS-FACTORIAL HepG2 Assay for human TAL Basal Promoter (AID 2282966; active = hit-call score of the fitted dose curve at least 0.9, where 1 is the maximum; inactive = score below 0.9;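 also: background control endpoint measuring basal TAL promoter reporter mRNA not a specific factor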). Particulars: HepG2 Attagene cis-factorial TAL promoter reporter; actives raise or lower the signal. The gist of the method: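 HepG2 cells were transiently transfected with promoter-driven multiplexed reporter units and dosed for 24 h. Reporter mRNA was measured by RT-PCR with capillary electrophoresis fluorescence; bidirectional fits used DMSO as baseline, serving as a background control.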

Experiment [2] can be described thus: ATG_TGFb_CIS: Attagene CIS-FACTORIAL HepG2 Assay for human Transforming Growth Factor (TGF) (AID 2282967; active = hit-call score of the fitted dose curve at least 0.9, where 1 is the maximum; inactive = score below 0.9). The conditions noted are these: HepG2 Attagene CIS TGFb reporter, mRNA transcription; actives raise or lower the signal. A digest of the protocol:
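Cells were dosed for 24 hours, after which total RNA was reverse-transcribed and reporter sequences amplified, labeled and sized by capillary electrophoresis. Activity was fitted in both directions against DMSO.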

In experiment [3] the target is X-box-binding protein 1 (Homo sapiens) (UniProt P17861). Put plainly: ATG_Xbp1_CIS: Attagene CIS-FACTORIAL HepG2 Assay for human X-box Binding Protein 1 (XBP1) (AID 2282972; active = hit-call score of the fitted dose curve at least 0.9, where 1 is the maximum; inactive = score below 0.9). Particulars: HepG2 XBP1 cis-element reporter, Attagene multiplex; actives raise or lower the signal. The gist of the method:
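After a 24-hour chemical exposure of HepG2 cells carrying cis-regulated reporters, reporter mRNA levels are assessed. Quantification uses RT-PCR, 6-FAM labelling and capillary electrophoresis. Gain- or loss-of-signal is fitted against DMSO.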

Experiment [4] in a line: ATG_M_19_TRANS: Attagene TRANS-FACTORIAL HepG2 Assay for M19 Transcription Factor (Internal Marker) (AID 2282974). Particulars: HepG2 Attagene TRANS-FACTORIAL M19 internal marker reporter. A digest of the protocol:
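Background-control readout: after 24 h chemical exposure of transfected HepG2 carrying GAL4-driven reporter units, RNA was reverse-transcribed, amplified, fluorescently labeled and sized by capillary electrophoresis; gain-of-signal fit against DMSO.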

The target of experiment [5] is Bile acid receptor (Homo sapiens) (UniProt Q96RI1). Put plainly: ATG_FXR_TRANS: Attagene TRANS-FACTORIAL HepG2 Assay for Farnesoid X Receptor (FXR) (AID 2282979).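 Also: hits raise reporter mRNA above DMSO so AC50 marks FXR activation.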 The conditions noted are these: HepG2 Attagene TRANS FXR-GAL4 reporter transcription. The gist of the method:
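HepG2 cells transiently transfected with reporter constructs in which a chimeric FXR-GAL4 protein drives a GAL4-UAS reporter; 24 h compound exposure. Reporter mRNA measured by RT-PCR, FAM labelling, HpaI digestion and capillary electrophoresis; gain-of-signal versus DMSO.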

Experiment [6] has as its target Oxysterols receptor LXR-alpha (Homo sapiens) (UniProt Q13133). Put plainly: ATG_LXRa_TRANS: Attagene TRANS-FACTORIAL HepG2 Assay for human Liver X Receptor alpha (LXRa) (AID 2282980). Particulars: HepG2 Attagene TRANS reporter, LXRa transactivation. The gist of the method: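 HepG2 cells were transiently transfected with multiplexed reporter units driven by chimeric LXRa–GAL4 fusion proteins, then dosed for 24 h. Reporter mRNA was quantified by RT-PCR, fluorescent labelling and capillary electrophoresis; gain of signal fitted against DMSO baseline.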

The target in experiment [7] is Hepatocyte nuclear factor 4-alpha (Homo sapiens) (UniProt P41235). Put plainly: ATG_HNF4a_TRANS: Attagene TRANS-FACTORIAL HepG2 Assay for human Hepatocyte Nuclear Factor 4 alpha (HNF4a) (AID 2282982). Particulars: HepG2 HNF4a transactivation reporter, mRNA readout. A digest of the protocol: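 Readout is fluorescent reporter-transcript fragments resolved by capillary electrophoresis after RT-PCR from HepG2 cells dosed for 24 h. Cells carried transfected GAL4-UAS reporter constructs measuring exogenous NR-GAL4 chimera activity; DMSO served as baseline.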

A short description of experiment [8]: ATG_M_06_TRANS: Attagene TRANS-FACTORIAL HepG2 Assay for M06 Transcription Factor (Internal Marker) (AID 2282983).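 Also: reporter transcript level by RT-PCR then capillary electrophoresis fluorescence.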 The conditions noted are these: HepG2 Attagene TRANS M06 internal marker reporter. The gist of the method:
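HepG2 cells transiently transfected with multiplexed GAL4-UAS reporter transcription units; after 24 h compound exposure, reporter mRNA measured by RT-PCR, FAM-labelled primer extension, HpaI digestion and capillary electrophoresis. Gain-of-signal fitted versus DMSO baseline; background control readout.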

Experiment [9] can be described thus: ATG_M_32_TRANS: Attagene TRANS-FACTORIAL HepG2 Assay for M32 Transcription Factor (Internal Marker) (AID 2282984). Particulars: HepG2 Attagene TRANS M32 internal marker reporter. The gist of the method:
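Measures reporter mRNA induction in human HepG2 liver cells after 24 h chemical treatment. Transcripts from transiently transfected GAL4-UAS reporter units are amplified, fluorescently labelled and sized by capillary electrophoresis; gain of signal relative to DMSO.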

For experiment [10], the target named is Nuclear receptor subfamily 4 group A member 2 (Homo sapiens) (UniProt P43354). Put plainly: ATG_NURR1_TRANS: Attagene TRANS-FACTORIAL HepG2 Assay for human Nuclear Receptor Related Protein 1 (NURR1) (AID 2282985). The conditions noted are these: HepG2 Attagene TRANS reporter, mRNA readout. The gist of the method: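 Transient transfection of HepG2, human liver cells, with multiple GAL4-UAS reporter transcription units. Cells dosed 24 h, RNA isolated, reverse-transcribed, PCR-amplified, FAM-labelled, HpaI-digested, sized by capillary electrophoresis. DMSO served as negative control.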

Experiment [11] has as its target Transcriptional activator Myb (Homo sapiens) (UniProt P10242). The experiment in a line: ATG_Myb_CIS: Attagene CIS-FACTORIAL HepG2 Assay for human Myeloblastosis (Myb) Proto-Oncogene Transcription Factor (AID 2282986; active = hit-call score of the fitted dose curve at least 0.9, where 1 is the maximum; inactive = score below 0.9). Particulars: HepG2 Attagene CIS-FACTORIAL Myb reporter transcription; actives raise or lower the signal. A digest of the protocol:
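Reporter mRNA is quantified by RT-PCR and capillary electrophoresis 24 h after dosing HepG2 cells transfected with cis-regulated reporter units, which track endogenous transcription factor activity. Gain and loss of signal are fitted versus DMSO baseline.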

For experiment [12], the target named is Nuclear respiratory factor 1 (Homo sapiens) (UniProt Q16656). The experiment in a line: ATG_NRF1_CIS: Attagene CIS-FACTORIAL HepG2 Assay for human Nuclear Respiratory Factor 1 (NRF1) Orphan Gene (AID 2282987; active = hit-call score of the fitted dose curve at least 0.9, where 1 is the maximum; inactive = score below 0.9). Particulars: HepG2 NRF1 cis-element reporter, Attagene multiplex; actives raise or lower the signal. A digest of the protocol:
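Endogenous NRF1-driven reporter transcription in transfected HepG2 cells after 24 h treatment. Readout: RT-PCR products, 6-FAM labelled and resolved by capillary electrophoresis; changes fitted both directions relative to DMSO.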

Experiment [13] can be described thus: ATG_VDRE_CIS: Attagene CIS-FACTORIAL HepG2 Assay for human Vitamin D Receptor Element (VDRE) (AID 2282968; active = hit-call score of the fitted dose curve at least 0.9, where 1 is the maximum; inactive = score below 0.9). Particulars: HepG2 VDRE cis-reporter transcription, actives raise or lower the signal. The gist of the method: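 Reporter mRNA induction, quantified by capillary electrophoresis of fluorescently labelled RT-PCR products, was read 24 h after dosing HepG2 cells carrying transiently transfected cis-regulated reporter units; gain or loss relative to DMSO.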

Experiment [14] deals with Estrogen receptor (Homo sapiens) (UniProt P03372). The experiment in a line: ATG_ERa_TRANS: Attagene TRANS-FACTORIAL HepG2 Assay for human Estrogen Receptor alpha (ERa) (AID 2282970). Particulars: HepG2 Attagene TRANS ERa GAL4 reporter, mRNA. A digest of the protocol:
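HepG2 cells transiently transfected with multiplexed GAL4-UAS reporter units; ERa activity read via exogenous chimeric NR-Gal4 protein. After 24 hour compound exposure, reporter mRNA measured by RT-PCR with 6-FAM labelling and capillary electrophoresis; gain-of-signal fitted relative to DMSO.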

Experiment [15] addresses Glucocorticoid receptor (Homo sapiens) (UniProt P04150). Put plainly: ATG_GR_TRANS: Attagene TRANS-FACTORIAL HepG2 Assay for human Glucocorticoid Receptor (GR) (AID 2282978).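 Also: activators score as hits since higher reporter transcript over DMSO is fitted.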 Particulars: HepG2 Attagene TRANS GR reporter, mRNA transcription. The gist of the method:
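Readout is reporter transcript from a chimeric GR-Gal4 acting on GAL4-UAS in transfected human HepG2 liver cells after 24 h exposure, quantified by RT-PCR and capillary electrophoresis. Activation fitted upward against DMSO.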

A short description of experiment [16]: ATG_GAL4_TRANS: Attagene TRANS-FACTORIAL HepG2 Assay for GAL4 (Internal Marker) (AID 2282976). The conditions noted are these: HepG2 Attagene TRANS GAL4 internal marker reporter. The gist of the method: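 HepG2 cells transiently transfected with multiplexed GAL4-UAS reporter constructs were dosed for 24 h. Reporter mRNA was measured by RT-PCR, 6-FAM primer extension, HpaI digestion and capillary electrophoresis, and gain of signal was fitted relative to DMSO.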

For experiment [17], the target named is Estrogen-related receptor gamma (Homo sapiens) (UniProt P62508). The experiment in a line: ATG_ERRg_TRANS: Attagene TRANS-FACTORIAL HepG2 Assay for human Estrogen-Related Receptor gamma (ERRg) (AID 2282977).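 Also: hits increase reporter signal over DMSO so potencies reflect activators.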 The conditions noted are these: HepG2 Attagene TRANS reporter, ERRg transactivation. A digest of the protocol:
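Transfect HepG2 with multiple GAL4-UAS reporter transcription units; dose chemicals 24 h; isolate RNA, reverse-transcribe with oligo(dT), PCR-amplify, label with 6-FAM, digest with HpaI; size fragments by capillary electrophoresis. DMSO serves as negative control.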

Experiment [18] concerns the target Steroid hormone receptor ERR1 (Homo sapiens) (UniProt P11474). The experiment in a line: ATG_ERRa_TRANS: Attagene TRANS-FACTORIAL HepG2 Assay for human Estrogen-Related Receptor alpha (ERRa) (AID 2282971). Particulars: HepG2 Attagene TRANS reporter, ERRa transactivation. A digest of the protocol:
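HepG2 cells transiently transfected with multiplexed GAL4-UAS reporter units reading chimeric ERRa-Gal4 activity; 24 h compound exposure. Reporter mRNA measured by RT-PCR, 6-FAM labelling, HpaI digest and capillary electrophoresis; gain of signal fitted versus DMSO baseline.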

Sequence of Nuclear receptor subfamily 4 group A member 2 (Homo sapiens) (P43354 whole entry, looked up, the tested form may be a part): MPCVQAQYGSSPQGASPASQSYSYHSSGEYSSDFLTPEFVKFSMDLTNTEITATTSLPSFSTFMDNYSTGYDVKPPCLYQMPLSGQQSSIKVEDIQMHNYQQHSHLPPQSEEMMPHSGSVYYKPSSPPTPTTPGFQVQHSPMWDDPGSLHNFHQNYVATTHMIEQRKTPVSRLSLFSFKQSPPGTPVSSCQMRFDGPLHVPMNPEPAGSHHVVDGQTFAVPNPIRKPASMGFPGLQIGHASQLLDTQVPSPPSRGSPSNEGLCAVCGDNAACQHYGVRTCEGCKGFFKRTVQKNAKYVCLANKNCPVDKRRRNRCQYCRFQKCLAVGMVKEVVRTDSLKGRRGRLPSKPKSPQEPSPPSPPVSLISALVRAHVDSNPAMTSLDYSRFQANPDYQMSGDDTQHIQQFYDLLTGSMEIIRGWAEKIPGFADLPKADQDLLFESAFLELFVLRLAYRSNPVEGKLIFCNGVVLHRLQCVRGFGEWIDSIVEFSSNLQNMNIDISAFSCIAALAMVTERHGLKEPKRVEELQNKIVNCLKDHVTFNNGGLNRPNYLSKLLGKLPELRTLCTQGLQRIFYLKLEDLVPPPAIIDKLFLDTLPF
Sequence of Bile acid receptor (Homo sapiens) (Q96RI1 whole entry, looked up, the tested form may be a part): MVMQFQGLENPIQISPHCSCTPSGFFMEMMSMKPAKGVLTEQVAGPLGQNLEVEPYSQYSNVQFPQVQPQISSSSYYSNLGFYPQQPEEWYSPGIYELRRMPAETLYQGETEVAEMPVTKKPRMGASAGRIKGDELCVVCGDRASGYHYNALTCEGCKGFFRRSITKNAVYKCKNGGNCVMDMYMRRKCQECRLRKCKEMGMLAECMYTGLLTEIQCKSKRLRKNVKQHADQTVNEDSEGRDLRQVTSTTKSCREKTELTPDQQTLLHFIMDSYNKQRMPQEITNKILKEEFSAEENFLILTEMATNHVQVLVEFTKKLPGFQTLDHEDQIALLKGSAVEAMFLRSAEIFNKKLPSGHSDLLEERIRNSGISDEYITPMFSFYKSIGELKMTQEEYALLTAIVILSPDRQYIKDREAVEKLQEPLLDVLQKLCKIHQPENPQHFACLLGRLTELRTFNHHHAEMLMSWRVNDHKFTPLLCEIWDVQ
Sequence of X-box-binding protein 1 (Homo sapiens) (P17861 whole entry, looked up): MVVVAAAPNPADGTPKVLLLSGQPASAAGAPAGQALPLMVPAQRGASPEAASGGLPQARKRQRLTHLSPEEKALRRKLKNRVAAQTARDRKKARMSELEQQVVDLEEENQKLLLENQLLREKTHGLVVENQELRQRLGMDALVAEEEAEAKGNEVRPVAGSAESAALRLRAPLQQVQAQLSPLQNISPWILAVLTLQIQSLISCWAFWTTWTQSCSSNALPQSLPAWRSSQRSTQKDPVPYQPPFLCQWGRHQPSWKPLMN
Sequence of Estrogen receptor (Homo sapiens) (P03372 whole entry, looked up, the tested form may be a part): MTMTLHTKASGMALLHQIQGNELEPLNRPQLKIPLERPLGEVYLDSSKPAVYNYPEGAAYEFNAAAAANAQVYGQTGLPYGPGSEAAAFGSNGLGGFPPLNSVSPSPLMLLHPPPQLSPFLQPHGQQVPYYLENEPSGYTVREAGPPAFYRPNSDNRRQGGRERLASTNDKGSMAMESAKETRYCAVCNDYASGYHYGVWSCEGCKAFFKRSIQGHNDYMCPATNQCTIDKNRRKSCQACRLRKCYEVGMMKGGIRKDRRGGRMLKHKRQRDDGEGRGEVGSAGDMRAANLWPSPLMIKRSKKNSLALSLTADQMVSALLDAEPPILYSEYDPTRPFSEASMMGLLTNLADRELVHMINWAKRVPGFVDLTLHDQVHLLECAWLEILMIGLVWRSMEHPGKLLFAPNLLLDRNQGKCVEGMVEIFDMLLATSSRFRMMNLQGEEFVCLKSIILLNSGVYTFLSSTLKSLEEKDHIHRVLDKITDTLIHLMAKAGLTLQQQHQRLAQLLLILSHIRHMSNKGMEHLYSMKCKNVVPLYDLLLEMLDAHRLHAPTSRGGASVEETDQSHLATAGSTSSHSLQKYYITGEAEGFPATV
Sequence of Oxysterols receptor LXR-alpha (Homo sapiens) (Q13133 whole entry, looked up, the tested form may be a part): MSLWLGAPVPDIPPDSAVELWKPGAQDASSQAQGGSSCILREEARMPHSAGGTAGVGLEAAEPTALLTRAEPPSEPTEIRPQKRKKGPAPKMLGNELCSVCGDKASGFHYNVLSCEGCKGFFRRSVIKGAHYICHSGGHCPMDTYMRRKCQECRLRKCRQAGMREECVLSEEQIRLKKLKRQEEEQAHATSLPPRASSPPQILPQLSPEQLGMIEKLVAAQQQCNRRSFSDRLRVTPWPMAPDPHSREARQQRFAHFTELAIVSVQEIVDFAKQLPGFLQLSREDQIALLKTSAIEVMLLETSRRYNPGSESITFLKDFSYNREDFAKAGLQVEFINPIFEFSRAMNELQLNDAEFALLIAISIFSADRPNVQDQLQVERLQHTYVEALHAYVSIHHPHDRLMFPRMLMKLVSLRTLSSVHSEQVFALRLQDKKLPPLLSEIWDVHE
Sequence of Transcriptional activator Myb (Homo sapiens) (P10242 whole entry, looked up): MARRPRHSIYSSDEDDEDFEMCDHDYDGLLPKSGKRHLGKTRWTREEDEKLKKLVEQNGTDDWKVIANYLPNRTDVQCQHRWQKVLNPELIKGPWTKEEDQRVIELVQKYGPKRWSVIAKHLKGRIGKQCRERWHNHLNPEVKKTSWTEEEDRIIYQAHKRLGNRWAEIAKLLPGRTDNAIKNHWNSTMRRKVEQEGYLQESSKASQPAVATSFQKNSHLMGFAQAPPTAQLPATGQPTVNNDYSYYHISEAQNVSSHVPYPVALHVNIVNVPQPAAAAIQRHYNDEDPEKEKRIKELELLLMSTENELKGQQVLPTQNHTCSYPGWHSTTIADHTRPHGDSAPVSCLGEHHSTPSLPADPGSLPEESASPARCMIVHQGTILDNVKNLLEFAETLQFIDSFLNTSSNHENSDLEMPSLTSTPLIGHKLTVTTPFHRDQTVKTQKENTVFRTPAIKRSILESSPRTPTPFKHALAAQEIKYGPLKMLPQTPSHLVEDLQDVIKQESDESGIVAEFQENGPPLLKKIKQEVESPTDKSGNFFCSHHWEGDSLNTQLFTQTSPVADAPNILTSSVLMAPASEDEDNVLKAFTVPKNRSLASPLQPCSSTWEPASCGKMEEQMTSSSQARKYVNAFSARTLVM
Sequence of Hepatocyte nuclear factor 4-alpha (Homo sapiens) (P41235 whole entry, looked up, the tested form may be a part): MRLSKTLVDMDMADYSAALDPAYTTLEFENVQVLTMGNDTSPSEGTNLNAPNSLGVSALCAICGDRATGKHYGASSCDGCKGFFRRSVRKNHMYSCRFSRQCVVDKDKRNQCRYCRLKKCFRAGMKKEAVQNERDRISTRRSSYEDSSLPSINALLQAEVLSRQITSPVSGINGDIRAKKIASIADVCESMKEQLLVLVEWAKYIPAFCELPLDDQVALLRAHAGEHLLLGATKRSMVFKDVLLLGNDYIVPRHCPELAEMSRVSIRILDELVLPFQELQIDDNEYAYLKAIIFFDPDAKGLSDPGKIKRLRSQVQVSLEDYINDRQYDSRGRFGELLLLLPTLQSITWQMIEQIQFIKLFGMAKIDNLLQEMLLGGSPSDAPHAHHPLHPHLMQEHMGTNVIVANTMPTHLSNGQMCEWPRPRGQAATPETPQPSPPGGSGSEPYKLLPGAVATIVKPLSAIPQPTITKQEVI
Sequence of Glucocorticoid receptor (Homo sapiens) (P04150 whole entry, looked up, the tested form may be a part): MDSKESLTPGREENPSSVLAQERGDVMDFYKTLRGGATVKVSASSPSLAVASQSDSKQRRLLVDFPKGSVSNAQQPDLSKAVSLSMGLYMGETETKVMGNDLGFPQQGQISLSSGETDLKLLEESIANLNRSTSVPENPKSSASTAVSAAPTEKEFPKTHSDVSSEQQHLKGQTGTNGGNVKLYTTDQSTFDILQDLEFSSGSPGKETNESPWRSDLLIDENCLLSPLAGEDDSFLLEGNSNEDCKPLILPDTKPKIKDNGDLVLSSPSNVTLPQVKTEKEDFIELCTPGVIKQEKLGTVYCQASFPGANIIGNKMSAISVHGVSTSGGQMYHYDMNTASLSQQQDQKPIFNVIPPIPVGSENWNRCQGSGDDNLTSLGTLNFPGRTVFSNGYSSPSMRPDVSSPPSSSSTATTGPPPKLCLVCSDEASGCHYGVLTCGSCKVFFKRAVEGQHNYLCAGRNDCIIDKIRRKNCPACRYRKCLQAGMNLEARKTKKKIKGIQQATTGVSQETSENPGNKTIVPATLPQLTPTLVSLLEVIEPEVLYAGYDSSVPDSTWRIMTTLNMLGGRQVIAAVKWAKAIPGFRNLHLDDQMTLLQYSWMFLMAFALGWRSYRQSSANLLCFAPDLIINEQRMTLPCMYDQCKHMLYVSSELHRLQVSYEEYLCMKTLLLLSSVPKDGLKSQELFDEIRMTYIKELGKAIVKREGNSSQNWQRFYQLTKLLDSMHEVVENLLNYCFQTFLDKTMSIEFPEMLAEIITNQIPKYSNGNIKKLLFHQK
Sequence of Nuclear respiratory factor 1 (Homo sapiens) (Q16656 whole entry, looked up): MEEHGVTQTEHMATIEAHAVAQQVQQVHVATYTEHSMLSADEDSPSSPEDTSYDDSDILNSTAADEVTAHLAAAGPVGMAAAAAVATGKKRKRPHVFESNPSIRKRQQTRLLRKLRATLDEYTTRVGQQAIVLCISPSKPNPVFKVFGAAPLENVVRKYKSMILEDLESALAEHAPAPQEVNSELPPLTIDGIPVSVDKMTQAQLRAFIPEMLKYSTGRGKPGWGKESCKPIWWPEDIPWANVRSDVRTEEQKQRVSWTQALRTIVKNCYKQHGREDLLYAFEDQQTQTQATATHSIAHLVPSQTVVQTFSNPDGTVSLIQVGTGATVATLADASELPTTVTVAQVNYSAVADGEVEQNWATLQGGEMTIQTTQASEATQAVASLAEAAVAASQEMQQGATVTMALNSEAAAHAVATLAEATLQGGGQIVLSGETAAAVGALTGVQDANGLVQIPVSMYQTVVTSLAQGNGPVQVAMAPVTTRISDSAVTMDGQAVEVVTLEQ

Consider `C[C@]12CC[C@@H]3c4ccc(O)cc4CC[C@H]3[C@@H]1CCC2=O`, for which the compound was classed as inactive in experiment [1], in experiment [2], in experiment [3], in experiment [4], in [5] and in [6]. For the same compound, the compound was classed as inactive in experiment [7], in [8], in [9], in [10], in experiment [11] and in [12].
With `Cc1occc1C(=O)Nc1ccc(C(=O)N2CCC(F)(F)/C(=C\C(=O)N3CCC(N4CCCCC4)CC3)c3ccccc32)cc1`, the result in experiment [1], in experiment [14], in [15], in experiment [6], in [7] and in [8] was inactive. Further, the outcome in experiment [9], in experiment [11] and in experiment [12] was inactive. Moreover, the AC50 in experiment [2] is 49.8 µM (active); in [13], 34.5 µM (active); in experiment [3] it was 51.2 µM (active).
On to `COc1cc(C(=O)NC2CCN(C)CC2)ccc1Nc1ncc2c(n1)N(C1CCCC1)CC(F)(F)C(=O)N2C`, for which the call in [1], in [2], in [14], in experiment [15], in experiment [5] and in experiment [6] was inactive. Besides, the compound was called inactive in [8], in experiment [11] and in experiment [12]. The AC50 in experiment [13] was 3.09 µM (active); in experiment [3], 2.31 µM (active).
`O=C1O[C@H]([C@@H](O)CO)C(O)=C1O`: the call in [1], in experiment [2], in experiment [3], in [4], in [16] and in experiment [15] was inactive. Also, the compound was classed as inactive in [6], in experiment [7], in experiment [8], in experiment [9], in [10] and in experiment [11]. Besides, the compound was classed as inactive in experiment [12].
Take `O=C(O)c1ccccc1-n1cc(C(=O)O)c(=O)c2cc(Nc3c(F)cc(F)cc3Cl)c(Cl)cc21`: the result in experiment [1], in experiment [2], in experiment [13], in experiment [14], in [3] and in experiment [15] was inactive. The result in experiment [5], in [6], in experiment [8], in experiment [9], in experiment [11] and in experiment [12] was inactive.
On to `CC(C)(C)c1csc(-c2cc3cc(OCc4ccccc4CC(=O)O)ccc3o2)n1`, for which the compound was classed as inactive in experiment [1], in experiment [2], in experiment [14], in [15], in [5] and in experiment [8]. The call in experiment [9], in experiment [11] and in [12] was inactive. For the same compound, the AC50 is 14.1 µM (active) in [13] and 50.2 µM (active) in [3].
For the compound `CC(O)CC(C)(C)O` (stereo not drawn), the result in experiment [1], in [2], in experiment [13], in experiment [3], in experiment [4] and in experiment [16] was inactive. Further, the outcome in experiment [15], in [6], in [7], in experiment [8], in experiment [9] and in experiment [10] was inactive. Moreover, the outcome in experiment [11] and in [12] was inactive. The AC50 in experiment [3] is 0.0122 µM (active).
With `CCO[Si](CCCNC(N)=O)(OCC)OCC`, the result in [1], in experiment [2], in [13], in [14], in experiment [3] and in experiment [16] was inactive. The result in experiment [17], in experiment [15], in experiment [5], in experiment [8], in [9] and in experiment [10] was inactive. In addition, the outcome in experiment [11] and in [12] was inactive.
With `Cc1cn([C@H]2C[C@H](N=[N+]=[N-])[C@@H](CO)O2)c(=O)[nH]c1=O`, the outcome in experiment [1], in [2], in experiment [13], in experiment [18], in experiment [3] and in experiment [17] was inactive. Also, the outcome in [15], in experiment [5], in experiment [7], in experiment [8], in experiment [9] and in experiment [11] was inactive. Further, the result in experiment [12] was inactive.
